Screening results (PubChem BioAssay)
KB-V1 cytotox = kills drug-selected multidrug resistant KB-V1 cells. KB-V1 MDR cells viability, CellTiter-Glo, 72 h. Potency, µM (doses to about 46.1 µM), most hits filed as cytotoxic. hit rate 3.4% among 400,000. AID 1347076; also: % is scaled to controls: 0 for no effect and ±100 for the full control effect; nearly all actives have a fitted effect of over 60% in size
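In this primary screen, KB-V1 cells overexpressing P-gp are incubated with library compounds (lowest to highest concentration) for 72 h at 37 degrees C before a luminescent ATP viability read.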
HT1080-NT tox = kills 2HG-producing HT-1080-NT fibrosarcoma cells. hit rate 1.6% among 360,000. Potency, µM (highest dose often 46.1 µM), for the others: at the top dose activity, negative = less viability, usual class: cytotoxic. HT-1080-NT fibrosarcoma viability, CellTiter-Glo ATP luminescence, 48 h;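 also: NT is the 2HG producing partner of a matched IDH1 knockdown line; 0% = DMSO-treated cells and -100% = media-only wells without cells; nearly all actives have a fitted effect of over 55% in size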
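Toxicity toward the 2HG-producing NT line was scored as %Activity, normalised to DMSO and no-cell wells, from CellTiter-Glo luminescence after 48 hours' treatment.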
KB-3-1 tox = KB-3-1 parental cell cytotoxicity | AID 1347075 | Potency, µM (top dose mostly 46.1 µM), actives largely listed as cytotoxic | KB-3-1 viability, CellTiter-Glo ATP luminescence, 72 h | hit rate 1.4% among 400,000; also: % is scaled to controls: 0 for no effect and ±100 for the full control effect; nearly all actives have a fitted effect of over 60% in size
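Luminescent ATP read-out (CellTiter-Glo) measures survival of drug-naive KB-3-1 cells after 72 h compound exposure at 37 °C. Titration series was screened from lowest to highest concentration, with DMSO vehicle plates as background controls.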
SW480 rerep = inducers of DNA re-replication in SW480 colon cancer cells. SW480 DNA re-replication, Hoechst DNA content imaging, 48 h. hit rate 1.8% among 340,000. AID 624297. Potency, µM (top dose mostly 46.1 µM), for inactives: at the highest dose re-replication activation, actives largely listed as activators; also: % of control where 0% means no effect; nearly all actives have a fitted effect of over 55% in size
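Readout is total intensity of Hoechst-stained nuclei, excited at 405 nm and collected at 500-530 nm. Compound treatment lasted 48 hr at 37 C in 5% CO2 before staining.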
HT1080 IDH1KD tx = toxicity to HT-1080 IDH1 knockdown cells (counter line); HT-1080 IDH1 knockdown viability, ATP luminescence, 48 h; hit rate 2% among 360,000; Potency, µM (series often up to 46.1 µM), without a hit: at the highest dose activity, negative = toxicity, most hits filed as cytotoxic;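 also: 0% = DMSO wells and -100% = cell-free medium wells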
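IDH1KD HT-1080 cells, 750/well, RPMI + 5% FBS; compound pinned after 2 h settling; 48 h, 37 °C; CellTiter-Glo luminescence; % activity normalised to DMSO and no-cell wells; curves fitted, classed by r2 and efficacy.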
MCF10A rerep = DNA re-replication induction in MCF 10a cells; MCF 10A DNA re-replication, Hoechst nuclear intensity, 48 h; hit rate 2.9% among 350,000; Potency, µM (series often up to 46.1 µM), inactives show at the top dose activity, positive = re-replication, actives largely listed as activators; also: % of control where 0% means no effect; nearly all actives have a fitted effect of over 50% in size
Starred values were filed as active, the others as inactive; i = inactive; ? = inconclusive; nt = not tested or not shown; [ ] = dose if it differs, or a comment. A selection: hits, their analogues and other compounds. The true share with any hit is near 7.9%. Calls follow the shape of the dose curve; as a rule, active = well fitted curve in the direction sought with a large enough effect; inconclusive = small, poorly fitted or top-dose-only effect, or another doubt; inactive = no such curve, though single readings can be large; an effect the other way counts as inactive or inconclusive. Potency is read from the fitted curve at half-maximal effect.

SMILES	KB-V1 cytotox	HT1080-NT tox	KB-3-1 tox	SW480 rerep	HT1080 IDH1KD tx	MCF10A rerep
CCc1nc(CN2CCCC(C(=O)c3ccc4c5c(cccc35)CC4)C2)c(C)[nH]1 (centres undefined)	?	15µM*	i	?	16µM*	?
COC(=O)CNC(c1ccccc1)c1cc(Br)ccc1NS(=O)(=O)c1ccc(C)cc1 (centres undefined)	5.8µM*	-21%	i	4%	-21%	9%
COc1ccc(O)c(C(=O)/C=C/c2cc3ccccc3o2)c1	i	1%	i	?	6%	2.6µM*
COc1ccc(-c2[nH][nH]c(=O)c2NC(=O)c2ccc(C)cc2)cc1	i	?	i	nt	1%	nt
COc1cc(Nc2nc(SCC#N)nc3ccccc23)cc(OC)c1OC	21µM*	7%	i	-6%	-3%	-5%
CCCCNc1c(-c2cccc(-c3cc(C(C)=O)cs3)c2)nc2ccc(C)cn12	21µM*	21µM*	?	?	?	?
COc1ccc(NC(=O)c2ccc(NCCCN3CCOCC3)c([N+](=O)[O-])c2)cc1	9.2µM*	4%	?	-5%	0%	14%
C#CCN(C[C@@H]1[C@@H](OC(=O)NCc2ccco2)[C@@H](OC(=O)NCc2ccco2)Cn2c(=O)n(CCCCCC)c(=O)n21)S(=O)(=O)c1ccc(C)cc1	i	-3%	?	nt	-6%	nt
COc1cccc(C2(c3cccc(OC)c3)CC2C(=O)Nc2ccccc2Cl)c1 (centres undefined)	?	?	i	?	21µM*	28%
CCc1ccc([C@H]2[C@@H]3C(=O)C[C@@H]4C(=O)NC(=O)[C@@H]4[C@@H]3CN2S(=O)(=O)c2ccc(C)cc2)cc1	i	19%	i	nt	14%	nt
CC(C)c1ccc(-n2nc3ccc(N)cc3n2)cc1	i	-19%	i	23µM*	-11%	23µM*
CC(=O)Nc1cc(-c2ccc(C(=O)NC3CC3)cc2)cn2c(-c3cccc(C(F)(F)F)c3)cnc12	i	?	?	nt	16µM*	nt
OC(CN1CCN(c2ccccc2Cl)CC1)c1ccccc1 (centres undefined)	i	16µM*	?	23µM*	?	?
Cc1occc1C(=O)Nc1cccc(C(F)(F)F)c1	i	4%	i	-2%	11%	2%
CCc1ccccc1NC(=O)N1CC(C)Sc2ccccc21 (centres undefined)	i	nt	i	nt	nt	nt
CCCCCC(O)(c1ccc(OCC)cc1)C(CN1CCOCC1)c1ccccc1 (centres undefined)	?	?	?	26µM*	16µM*	?
CCOc1ccc(N(CC(=O)Nc2ccccc2C(=O)N2CCOCC2)S(=O)(=O)c2ccc(F)cc2)cc1	4.6µM*	0%	i	0%	9%	0%
S=C(NCCCc1cnc[nH]1)NCCCN(Cc1ccc(Cl)cc1)c1ccc(Br)cn1	i	nt	i	nt	nt	nt
CSc1ccccc1OCc1cc(C(=O)NCCN2CCCc3ccccc32)no1	i	-24%	i	-11%	12µM*	13%
COC(=O)Nc1ccc(C)cc1NC(=O)OC	i	-1%	i	1%	0%	0%
COc1ccc(C=CC(=O)c2ccc(OCc3ccccc3)c(OC)c2)cc1OC	?	-14%	i	nt	?	nt
COc1ccc(-c2cc3nc(C)cc(N4CCN(C(=O)c5ccoc5)CC4)n3n2)cc1	?	7%	i	nt	0%	nt
COc1ccc(CCn2c(Br)nc3c2c(=O)[nH]c(=O)n3C)cc1	4.1µM*	?	5.2µM*	?	10µM*	16%
Cc1cc(-c2nc3ccccc3s2)ccc1N	18µM*	-17%	?	?	-26%	21µM*
COC(=O)c1cc(-c2cc(OC)ccc2OC)nc2c1c(=O)n(C)c(=O)n2Cc1ccccc1	?	11%	i	2.3µM*	9%	6.5µM*
SMILES	KB-V1 cytotox	HT1080-NT tox	KB-3-1 tox	SW480 rerep	HT1080 IDH1KD tx	MCF10A rerep
Cc1c(C2=CCN(S(=O)(=O)c3ccc(CC(C)C)cc3)CC2)c2ccccc2n1CC(=O)N1CCCC1	i	nt	i	nt	nt	nt
C[C@@H](c1ccccc1)N1C[C@H](COCc2ccccc2)Oc2cc(N3CC[C@@H](N(C)C)C3)ccc2S1(=O)=O	?	?	i	nt	?	nt
CCc1noc(-c2ccc(NCc3ccccc3)c([N+](=O)[O-])c2)n1	i	nt	i	nt	nt	nt
CC1CCCC(NC(=O)NC(=O)CCl)C1C (centres undefined)	i	-4%	i	?	-6%	?
O=C(NCc1cccnc1)C(=O)NCC(c1ccco1)N1CCN(c2ccccc2)CC1 (centres undefined)	9.2µM*	12%	i	?	6%	4%
O=C(Cc1ccc(Br)cc1)NCc1ccccc1	4.6µM*	8.2µM*	5.8µM*	5.8µM*	2.9µM*	5.8µM*
CSc1ccccc1NC(=O)Cn1c(-c2cscn2)nc2ccccc21	16µM*	1%	i	-9%	-19%	21%
CCOC(=O)N1CCC(NC(=O)c2cnn(-c3ccc(F)cc3F)c2C2CCN(C(=O)OC(C)(C)C)CC2)CC1	i	nt	i	nt	nt	nt
Cc1ccc(-c2cnc(N3CCC(C(N)=O)CC3)s2)cc1	i	nt	i	nt	nt	nt
Nc1cccc2nc3ccccc3cc12	i	18µM*	?	-93%	13µM*	-5%
CC(C)CNC(=O)CN(C1CCCCC1)S(C)(=O)=O	i	5%	i	6.5µM*	11%	?
CCOc1ccc(C(=O)C(CCC(CN(C)C)C(=O)c2ccc(OCC)cc2)CN(C)C)cc1 (centres undefined)	i	5.2µM*	?	3.7µM*	5.8µM*	?
O=C(Cn1c(COc2ccccc2)nc2ccccc21)Nc1cc(Cl)ccc1Cl	23µM*	-16%	?	9%	-5%	0%
CC(=O)c1ccc(NC(=O)c2cn(-c3ccccc3)nc2-c2ccc(Br)cc2)cc1	?	nt	i	nt	nt	nt
CCOc1ccc(C(=O)C(C)OC(=O)C2CCN(c3ccc(C(F)(F)F)cn3)CC2)cc1 (centres undefined)	?	-14%	?	1%	-11%	10%
O=C(NCc1cccs1)c1nc2c(nnn2Cc2ccccc2Cl)c(=O)[nH]1	8.2µM*	4.6µM*	5.8µM*	?	3.3µM*	?
COc1cc(CN(CCN(C)C)Cc2ccccc2)ccc1OCc1ccccc1	?	23µM*	?	?	21µM*	?
